Screening results as filed in PubChem.
Only a selection was taken, and hits are over-represented in it overall.
HSV replic up: enhancers of HSV replication in host cells, fold increase, host cell viability | HSV replication augmentation in cells | maximum fold increase | hit rate 0.005% among 220,000 | AID 1956, 2009; in the data active = maximum fold increase above about 1.5; inconclusive = no clear call, values can overlap the other calls; tested in PC3 cells
TbHK1 inh: Trypanosoma brucei hexokinase 1 inhibitors, primary screen, biochemical, G6PDH-coupled NADH absorbance, MLSCN library | hit rate 0.11% among 220,000 | inhibition, % at 10 µM | recombinant TbHK1, G6PDH-coupled NADH A340 | hexokinase 1 [Trypanosoma brucei];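 active = inhibition of 50% or more in the single-dose primary screen; inactive = inhibition below 50%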
Insulin prom inh: inhibitors of insulin promoter-driven GFP, primary screen, imaging, TRM-6 cells (human fetal islet line), eGFP reporter, cell count; reporter expression induced with tamoxifen; inhibition, % at 2 µM; hit rate 0.9% among 130,000;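 active = inhibition above the mean plus 3 SD, with well images judged a real hit on visual review, cut at about 60% in these data, passing the limit was not always enough; inconclusive = inhibition over the cutoff but images rejected on review; inactive = inhibition not above the cutoff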
ROMK primary: ROMK potassium channel modulators, primary screen, cell-based, thallium flux, MLSMR library. ATP-sensitive inward rectifier potassium channel 1 (Homo sapiens), P48048. Tet-inducible ROMK, thallium flux fluorescence; actives lie on both sides. B-score at 10 µM. hit rate 2% among 130,000;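 active = signal ratio slope over the read window, or its plate-corrected B-score, at least 3 SD from the plate mean, either direction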;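 also: B-score of the F/F0 ratio slope over 7 to 12 s after thallium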
Target sequence (P48048 whole entry, looked up): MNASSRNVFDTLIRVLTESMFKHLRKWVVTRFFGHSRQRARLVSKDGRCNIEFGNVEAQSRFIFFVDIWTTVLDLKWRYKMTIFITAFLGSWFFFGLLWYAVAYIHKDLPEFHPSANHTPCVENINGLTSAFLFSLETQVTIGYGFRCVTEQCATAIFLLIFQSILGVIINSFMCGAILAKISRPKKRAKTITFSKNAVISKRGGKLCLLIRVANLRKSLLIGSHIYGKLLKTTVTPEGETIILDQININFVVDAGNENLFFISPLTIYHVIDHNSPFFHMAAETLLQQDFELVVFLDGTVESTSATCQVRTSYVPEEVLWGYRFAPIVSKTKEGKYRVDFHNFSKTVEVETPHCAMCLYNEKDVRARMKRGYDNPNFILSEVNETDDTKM
Ins promoter up: insulin promoter activators in MIN6 cells, imaging, high-content screening, mouse beta cells. MIN6 insulin promoter-GFP reporter; active compounds read high. z-score at 5 µM. hit rate 0.3% among 190,000. AID 1625, 2009;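 active = z-score above 3 at 5 µM with at least 500 cells counted in the well; inconclusive = wells under 500 cells, flagged as cytotoxic or low count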
* marks the source's active call; other numbers are inactive results; i = inactive; ? = inconclusive; nt = not tested or not shown.

SMILES	HSV replic up	TbHK1 inh	Insulin prom inh	ROMK primary	Ins promoter up
COc1ccc(CCNC(=O)c2cc(-c3ccccc3OC)on2)cc1OC	i	-2	nt	nt	-1
CCc1nnc(NS(=O)(=O)c2ccc(N/C=C\C(=O)c3cccc4ccccc34)cc2)s1	i	-14	16	0.87	0.22
COc1ccc(CC(=O)Nc2cccc(SC)c2)cc1	i	2	nt	-0.9	0.97
NS(=O)(=O)c1ccc(CCNC(=O)c2ccc(Cn3c(=O)[nH]c4ccccc4c3=O)cc2)cc1	i	3	nt	0.77	-0.14
O=C(OCn1ncc(Br)c(Br)c1=O)c1ccc(F)cc1	i	1	-186	-3.5*	nt
Cc1ccc(N=Nc2c(N)nn3c(C)cc(C)nc23)cc1	i	-19	82*	-0.02	nt
CCN(CC)S(=O)(=O)c1ccc(NC(=O)c2cc(C(=O)OC)cc([N+](=O)[O-])c2)cc1	i	-2	71*	0.49	1
CS(=O)(=O)N1CCC(C(=O)N2CCN(c3ccc(F)cc3)CC2)CC1	i	2	nt	0.0045	0.41
CC(=O)Nc1c(C(=O)c2ccccc2)oc2ccccc12	i	-28	71*	-0.37	0.37
CNc1oc(Cc2cccc3ccccc23)nc1C#N	i	2	59	-1.8	0.05
Cc1ccc(N=Nc2c(N)nn3c(N)c(C#N)c(C)nc23)cc1	i	-18	47	-1.4	nt
Cc1ccccc1C(=O)Nc1ccc(Br)c(C)n1	i	-7	-28	nt	0.52
O=C(COC(=O)CCSc1ccc(Cl)cc1)NCc1ccccc1Cl	i	6	67*	0.55	-0.23
O=C(/C=C/c1ccccc1Cl)c1ccccc(=O)c1O	i	-3	-142	-4.2*	-3.1
COc1ccc2nc(C)c3cc(C)oc3c2c1	i	-3	90*	-0.84	0.37
N#C/C(=C/c1ccc(-c2cc(C(=O)O)cc(C(=O)O)c2)o1)c1nc2ccccc2s1	?	-4	6	-2.5	3*
CC(C)=CCC/C(C)=C/CC(C)(C)CNCCN1CCNCC1	i	21	-36	nt	-0.26
O=C1Nc2ccc(F)cc2C12Nc1ccccc1-c1nnc(SCc3ccccc3)nc1O2 (stereo not given)	i	-5	75*	nt	nt
COCCNC(=O)/C(C#N)=C/c1ccc(N2CCOCC2)o1	?	1	17	nt	2.3
Nc1nc(-c2ccc(Cl)cc2)c(N=Nc2ccc(S(=O)(=O)N3CCOCC3)cc2)s1	i	10	22	nt	3.8*
Cc1cc(C)n2nc(C(=O)N/N=C/c3ccco3)nc2n1	i	-57	nt	nt	0.39
COc1ccc2c(c1)-c1nc(/N=C/c3ccc(O)cc3)sc1CC2	nt	-31	77*	-0.85	nt
COc1cc(C)nc(N2CCCC(C(=O)Nc3cccc(Cl)c3C)C2)n1 (stereo not given)	i	2	nt	nt	3.9*
CN1C(=O)/C(=C/C=C2\SCCN2C)N(C)C1=S	i	-2	89*	-0.79	-0.38
Cc1cccc(NC(=S)NC(=O)c2ccc(Br)o2)c1C	i	8	nt	0.12	0.77
SMILES	HSV replic up	TbHK1 inh	Insulin prom inh	ROMK primary	Ins promoter up
CCCCC1(O)CC(C(F)(F)F)=NN1C(=O)COc1ccccc1 (stereo not given)	i	8	-100	-1.2	-1.1
N#C/C(=C\c1ccccc1[N+](=O)[O-])C(=O)Nc1ccc(S(N)(=O)=O)cc1	i	-18	nt	nt	-0.06
C=CCSc1nc(NC)c2sccc2n1	i	2	80*	nt	-0.75
O=C(OCc1ccc(F)cc1)c1ccc2ccccc2n1	i	-2	-25	-0.01	0.33
O=[N+]([O-])c1cc(S(=O)(=O)N2CCCC2)ccc1O	i	-4	0	0.29	0.08
Cc1[nH][nH]c(=O)c1C(c1c(C)[nH][nH]c1=O)c1cn(Cc2cccc3ccccc23)c2ccccc12	i	-5	nt	-2.7*	1.1
Cc1ccc(NC(=O)CSCc2ccc(F)cc2)cc1	i	1	nt	1.2	0.11
O=C(O)c1ccc(-c2ncc[nH]2)cc1	i	-6	80*	0.77	0.31
O=C(c1ccccc1)c1ccccc1C(=O)N1CCOCC1	i	1	90*	nt	-0.84
Nc1ccc2c(c1)CC(=O)c1ccccc1S2	i	-2	77*	-1.7	?
Cc1ccc(S(=O)(=O)N(C)CC(=O)Nc2cccc(C)n2)cc1	i	9	79*	nt	-0.2
O=C(c1cccs1)N1CCC(c2ccccc2)C1 (stereo not given)	i	2	79*	nt	0.68
N#Cc1nc(Cc2cccc3ccccc23)oc1NCCN1CCCCC1	i	5	nt	-5.6*	1.5
Cc1cc(=O)oc2c3c4c(cc12)OCCN4CCC3	i	-8	-35	nt	-0.1
COc1ccc(C(=O)/C=C/C(=O)N(Cc2ccccc2)C(C(=O)NC2CCCCC2)c2ccncc2)c(O)c1 (stereo not given)	i	2	-11	-2.4	-0.21
CCCC(c1nnnn1Cc1cccs1)N1CCN(C2CCCC2)CC1 (stereo not given)	i	0	nt	nt	0.09
CC(=O)Nc1ccc(NC(=O)c2cccc3c2-c2ccccc2C3=O)cc1	i	-8	75*	0.37	0.06
Cc1cc(C)n2nc(SCC(=O)c3c(N)n(CC(C)C)c(=O)n(C)c3=O)nc2n1	i	3	nt	1	nt
CCc1ccc(-c2cn3c(n2)SCC3)cc1	i	-4	83*	-1.3	-0.42
C=CCn1c(-c2cccs2)nc2ccccc21	i	-9	80*	nt	0.71
CSc1ccccc1NC(=O)CN1CCCCC1	nt	-1	-43	-0.32	0.74
Cc1c(-c2ccccc2)sc2nc[nH]c(=S)c12	i	-11	-42	4.9*	-0.35
C=CCn1c(N2CCOCC2)nc2c1c(=O)[nH]c(=O)n2C	i	1	-62	-0.074	-0.88
CC(=O)Nc1ccccc1NC(=O)CN(C)S(=O)(=O)c1ccc(C)cc1	i	1	23	nt	nt
Clc1ccc(-c2csc(N3CCOCC3)n2)cc1	i	10	73*	-0.046	-0.08
SMILES	HSV replic up	TbHK1 inh	Insulin prom inh	ROMK primary	Ins promoter up
CC(=O)N1CCN(c2ccc([N+](=O)[O-])cc2)CC1	i	-1	33	0.67	-1.5
COc1ccc(N(C(=O)CCC(=O)Nc2cc(C)on2)C(C(=O)NC2CCCC2)c2ccco2)cc1 (stereo not given)	i	4	nt	-0.16	0
Cc1cc(C)c(S(=O)(=O)CCC(C)C)c(=O)[nH]1	i	-1	nt	nt	0.06
Clc1ccc(-c2nn3c(-c4ccccc4)nnc3s2)cc1	i	2	-19	nt	1.1
COC(=O)C(C(=O)Nc1nc2ccccc2s1)C1CCCC1 (stereo not given)	i	4	nt	-1	-0.04
CCCC(=O)Oc1ccc(-c2nccc(C(OC)OC)n2)cc1	i	2	36	0.052	nt
COc1cccc(NC(=S)/C(=C(\[O-])c2ccc(C)c([N+](=O)[O-])c2)[n+]2ccccc2)c1	i	-27	77*	nt	-0.14
CC(=O)c1c(OC(=O)c2ccc(C)cc2)c2ccccc2n1C	i	-2	100*	nt	0.43
COCCCn1c(=S)[nH]c2c(sc3ccccc32)c1=O	i	-5	36	5.3*	nt
COc1ccc(NC2=Nc3ccccc3N3C2=Nc2c(c(C)nn2-c2ccc(C)cc2)C3c2cccnc2)cc1 (stereo not given)	i	-22	38	-1	3.1*
